Consider nine molecules from PubChem BioAssay (Tox21).

Molecules are shown by their SMILES. Values without a mark were called inactive. Results filed as inconclusive are left out. Calls of active or inactive are those of the source. Unless noted, the call rests on the fitted dose curve; in most records, active means well fitted curve in the direction sought with a large enough effect in the repeat runs; inconclusive means weak or mixed curves; inactive means no such curve, though single readings can be large; an effect the other way counts as inactive or inconclusive.

The target in assay [1] is Luciferin 4-monooxygenase (Photinus pyralis) (UniProt P08659). Nature of the assay: qHTS assay to identify small molecule inhibitors of firefly luciferase (AID 1224835). Further: series mostly up to about 120 µM; nearly all actives have a fitted effect of over 25% in size. In short, it runs like this:
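Inhibition of purified Photinus luciferase is measured by luminescence. Substrate levels (D-luciferin, ATP) sit at their KM values. Each compound is tested in a concentration series.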

The nature of assay [2]: qHTS assay to identify small molecule antagonists of the constitutive androstane receptor (CAR) signaling pathway - cell viability counter screen (AID 1224837). Further: series mostly up to about 92 µM; nearly all actives have a fitted effect of over 45% in size. In short, it runs like this:
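Cytotoxicity counter-screen: CellTiter-Fluor fluorescence after 23 h compound exposure (15-point qHTS) in double-stable HepG2-CYP2B6-hCAR cells, with 50 nM CITCO added.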

Assay [3] can be described thus: qHTS assay to identify small molecule antagonists of the estrogen related receptor signaling pathway with the pleiotropic PPARgamma coactivator (PGC) from Tox21 10K library (AID 1224841; call rule not given here; further: actives are mostly falling curves and most rising ones were filed inactive; nearly all actives have a fitted effect of over 50% in size; further: potency means the concentration at half of the fitted maximal effect; on activity, negative = inhibition: series mostly up to about 92 µM). In outline:
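Luminescence (One-Glo, 30 min at room temperature) after 18 h compound treatment at 37 C of PGC/ERR reporter cells plated at 2,000 cells/well and settled 6 h beforehand.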
For orientation: In qHTS, concentration-response curves come from the screen itself.

Assay [4] is described as follows: qHTS assay to identify small molecule agonists of the estrogen related receptor signaling pathway with the pleiotropic PPARgamma coactivator (PGC) from Tox21 10K library (AID 1224842). Further: nearly all actives have a fitted effect of over 15% in size. In outline: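 Luminescence from One-Glo (30 min, room temperature) measured after PGC/ERR cells had 18 h at 37 C with pinned compound (23 nL in DMSO). Cells had been seeded at 2,000 per well and pre-incubated 6 h.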

The target of assay [5] is Thyrotropin receptor (Homo sapiens) (UniProt P16473). Description: qHTS assay to identify small molecule agonists of the thyroid stimulating hormone receptor (TSHR) signaling pathway (AID 1224843; calls by dose curve; further: nearly all actives have a fitted effect of over 45% in size). In outline:
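Agonist activity read as cAMP rise via d2/cryptate HTRF competition, 1 h room-temperature detection, in HEK293 cells expressing TSHR. Fifteen-point titrations, each run in triplicate, with a 30 min room-temperature incubation beforehand.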

Assay [6] in a line: qHTS assay to identify small molecule agonists of the hypoxia (HIF-1) signaling pathway - cell viability counter screen (AID 1224844; calls by dose curve; further: nearly all actives have a fitted effect of over 50% in size). In outline: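 Cytotoxicity measured by CellTiter-Glo ATP luminescence in the wells also read for beta-lactamase signal. Cells were HRE-bla ME-180 (2,000/well, 0.5% dialyzed FBS), exposed to compounds for 17 h at 37C.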
A short description of assay [7]: qHTS assay to identify small molecule agonists of H2AX (AID 1224845; active means well fitted activation curve with a large enough effect in the signal ratio in the repeat runs, not every such curve was filed as active; the % refers to the signal ratio). In short, it runs like this:
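Phospho-H2AX Ser139 measured by HTRF (ex 320 nm; em 665 and 620 nm) after 24 hr antibody incubation. Compounds, 15 concentrations, 0.76% DMSO, were applied to CHO-K1 cells for 3hr at 37C before lysis.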

Assay [8] in a line: qHTS assay to identify small molecule agonists of H2AX - cell viability counter screen (AID 1224847; calls by dose curve; further: top concentration of the series differs between compounds; nearly all actives have a fitted effect of over 30% in size). In outline:
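Viability of CHO-K1 (wild type) cells after 3 hr compound exposure was measured by CellTiter-Glo luminescence.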

A short description of assay [9]: qHTS assay to identify small molecule antagonists of the estrogen related receptor (ERR) signaling pathway from Tox21 library (AID 1224848). Further: nearly all actives have a fitted effect of over 50% in size. Further: potency means the concentration at half of the fitted maximal effect. In outline: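 Luciferase luminescence (ONE-Glo, 30 min room temperature) was the read-out. Cells of the NTP-supplied ERR line, 2,000 per well, were given 6 h at 37 C before compound addition in DMSO and 18 h exposure at 37 C.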

Assay [10] is described as follows: qHTS assay to identify small molecule agonists of the estrogen related receptor (ERR) signaling pathway from Tox21 library (AID 1224849; calls by dose curve; further: nearly all actives have a fitted effect of over 15% in size). In outline: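 Luminescent agonist read-out (One-Glo, 30-minute room-temperature incubation) following 18-hour compound treatment at 37 C of the ERR cell line, which had been plated 6 hours before dosing.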
Assay [11] is described as follows: qHTS RealTime-Glo MT Cell Viability Assay in HepG2 cells - 24 hour (AID 1224867). Further: nearly all actives have a fitted effect of over 50% in size. In short, it runs like this:
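qHTS, HepG2, 600 cells/well, RealTime-Glo (NanoLuc + prosubstrate) added with cells; 5 h preincubation; DMSO compound addition; 37 C; luminescence at 0/8/16/24/32/40 h.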

The nature of assay [12]: qHTS RealTime-Glo MT Cell Viability Assay in HEK293 cells - 32 hour (AID 1224868). Further: nearly all actives have a fitted effect of over 50% in size. Further: potency means the concentration at half of the fitted maximal effect. On activity change, negative = cytotoxic: top concentration of the series differs between compounds. In outline: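 Assay medium contained NanoLuc luciferase plus cell-permeant prosubstrate, added with HEK293 cells at 600 cells/well. After 5 h at 37 C/5% CO2 compounds were added; plates stayed at 37 C for 40 h with serial luminescence reads.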
Assay [13] in a line: A CellTox Green Cytotoxicity Assay to monitor cytotoxicity in HEK293 cells - 0 hour (AID 1224869). Further: nearly all actives have a fitted effect of over 50% in size. In outline:
(§1)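 Fluorescence from a DNA-binding dye excluded by viable cells was measured repeatedly in the same HEK293 wells (600 cells/well) during continuous compound exposure at 37 C. Each assay gives one read point: 0, 8, 16, 24, 32 or 40 h.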

Assay [14] can be described thus: qHTS RealTime-Glo MT Cell Viability Assay in HepG2 cells - 40 hour (AID 1224870). Further: nearly all actives have a fitted effect of over 50% in size. In outline:
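Real-time viability: cells seeded at 600 per well together with NanoLuc and cell-permeant prosubstrate, compounds added after 5 h incubation. Luminescence tracked at 0, 8, 16, 24, 32 and 40 h of exposure.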

Assay [15] can be described thus: A CellTox Green Cytotoxicity Assay to monitor cytotoxicity in HEK293 cells - 40 hour (AID 1224871). Further: nearly all actives have a fitted effect of over 45% in size. Further: potency means the concentration at half of the fitted maximal effect. In short, it runs like this: as §1
A short description of assay [16]: qHTS assay to identify small molecule agonists of the hypoxia (HIF-1) signaling pathway (AID 1224846; active means well fitted activation curve with a large enough effect in the signal ratio in the repeat runs, not every such curve was filed as active; the % refers to the signal ratio). In outline: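 Compounds added to ME-180 cells carrying hypoxia-response-element beta-lactamase reporter (0.5% dialyzed FBS, 5 h preplating), 17 h at 37C; agonist activity detected by CCF4-AM B/G FRET read-out.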
Assay [17] can be described thus: qHTS assay to identify small molecule agonists of the constitutive androstane receptor (CAR) signaling pathway - cell viability counter screen (AID 1224836). Further: series mostly up to about 92 µM; nearly all actives have a fitted effect of over 45% in size. In short, it runs like this: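 Fluorescence from CellTiter-Fluor indicates live cells after 23 h exposure. The human hepatoma line expresses hCAR and a CYP2B6-2.2kb reporter. Incubation medium contains 0.75 uM PK11195 (final).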

The target of assay [18] is Nuclear receptor subfamily 1 group I member 3 (Homo sapiens) (UniProt Q14994). Nature of the assay: qHTS assay to identify small molecule antagonists of the constitutive androstane receptor (CAR) signaling pathway (AID 1224838).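 Further: HepG2 cells stably expressing hCAR with CYP2B6 luciferase reporter stimulated by CITCO; nearly all actives have a fitted effect of over 40% in size.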 In outline:
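Antagonism measured as luciferase signal (ONE-Glo, 30 min, room temperature) in CAR-stimulated cells: HepG2-CYP2B6-hCAR double-stable line exposed 24 hr at 37 C to compound in a 15-point series plus 50 nM CITCO.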

For assay [19] the target is unchanged. Nature of the assay: qHTS assay to identify small molecule agonists of the constitutive androstane receptor (CAR) signaling pathway (AID 1224839). Further: nearly all actives have a fitted effect of over 15% in size. Further: potency means the concentration at half of the fitted maximal effect.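 On activation: HepG2 cells stably carrying human CAR and a CYP2B6 luciferase reporter; series mostly up to about 92 µM.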 In short, it runs like this:
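Stable hCAR/CYP2B6-2.2kb HepG2 line in DMEM with 10% FBS; compounds (15 concentrations) and 0.75 uM PK11195 final, 24 h at 37 C/5% CO2, then ONE-Glo luminescence after 30 min.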

Assay [20] can be described thus: qHTS assay to identify small molecule antagonists of the estrogen related receptor signaling pathway with the pleiotropic PPARgamma coactivator (PGC) from Tox21 10K library - cell viability counter screen (AID 1224840; active means well fitted cell-killing curve with a large enough effect in the repeat runs, not every such curve was filed as active; further: nearly all actives have a fitted effect of over 40% in size). In outline:
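Counter-screen for cytotoxicity: after 17.5 h compound exposure at 37 C, CellTiter-Fluor reagent added to PGC/ERR cells for 30 min and fluorescence read. Cells were seeded at 2,000 per well 6 h before dosing.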
On the % scale 0 is the no-effect control and ±100 the full control effect.

Nuclear receptor subfamily 1 group I member 3 (Homo sapiens), sequence (Q14994 whole entry, looked up): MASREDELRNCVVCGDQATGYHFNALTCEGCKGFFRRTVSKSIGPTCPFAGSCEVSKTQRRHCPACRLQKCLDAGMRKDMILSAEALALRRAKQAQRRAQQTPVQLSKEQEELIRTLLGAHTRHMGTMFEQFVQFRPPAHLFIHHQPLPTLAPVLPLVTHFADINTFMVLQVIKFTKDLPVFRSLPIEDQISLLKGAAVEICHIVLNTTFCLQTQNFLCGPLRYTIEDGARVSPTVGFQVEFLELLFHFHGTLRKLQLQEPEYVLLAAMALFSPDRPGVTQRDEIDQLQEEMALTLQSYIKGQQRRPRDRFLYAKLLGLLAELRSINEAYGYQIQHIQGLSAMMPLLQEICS
Luciferin 4-monooxygenase (Photinus pyralis), sequence (P08659 whole entry, looked up): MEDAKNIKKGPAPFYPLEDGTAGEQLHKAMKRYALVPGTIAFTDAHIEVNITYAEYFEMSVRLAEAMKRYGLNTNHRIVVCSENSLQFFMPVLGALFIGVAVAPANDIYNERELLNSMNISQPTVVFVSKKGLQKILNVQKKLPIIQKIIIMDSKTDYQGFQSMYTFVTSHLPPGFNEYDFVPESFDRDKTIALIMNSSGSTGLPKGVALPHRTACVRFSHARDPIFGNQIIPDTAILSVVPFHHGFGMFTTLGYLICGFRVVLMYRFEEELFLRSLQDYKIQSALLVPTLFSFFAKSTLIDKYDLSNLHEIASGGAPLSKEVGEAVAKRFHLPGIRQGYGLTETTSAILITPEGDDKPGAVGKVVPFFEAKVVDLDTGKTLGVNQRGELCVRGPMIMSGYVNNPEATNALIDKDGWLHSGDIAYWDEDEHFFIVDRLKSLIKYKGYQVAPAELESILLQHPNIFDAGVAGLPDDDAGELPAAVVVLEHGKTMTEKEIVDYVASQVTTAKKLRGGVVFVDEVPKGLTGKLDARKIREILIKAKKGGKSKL
Thyrotropin receptor (Homo sapiens), sequence (P16473 whole entry, looked up): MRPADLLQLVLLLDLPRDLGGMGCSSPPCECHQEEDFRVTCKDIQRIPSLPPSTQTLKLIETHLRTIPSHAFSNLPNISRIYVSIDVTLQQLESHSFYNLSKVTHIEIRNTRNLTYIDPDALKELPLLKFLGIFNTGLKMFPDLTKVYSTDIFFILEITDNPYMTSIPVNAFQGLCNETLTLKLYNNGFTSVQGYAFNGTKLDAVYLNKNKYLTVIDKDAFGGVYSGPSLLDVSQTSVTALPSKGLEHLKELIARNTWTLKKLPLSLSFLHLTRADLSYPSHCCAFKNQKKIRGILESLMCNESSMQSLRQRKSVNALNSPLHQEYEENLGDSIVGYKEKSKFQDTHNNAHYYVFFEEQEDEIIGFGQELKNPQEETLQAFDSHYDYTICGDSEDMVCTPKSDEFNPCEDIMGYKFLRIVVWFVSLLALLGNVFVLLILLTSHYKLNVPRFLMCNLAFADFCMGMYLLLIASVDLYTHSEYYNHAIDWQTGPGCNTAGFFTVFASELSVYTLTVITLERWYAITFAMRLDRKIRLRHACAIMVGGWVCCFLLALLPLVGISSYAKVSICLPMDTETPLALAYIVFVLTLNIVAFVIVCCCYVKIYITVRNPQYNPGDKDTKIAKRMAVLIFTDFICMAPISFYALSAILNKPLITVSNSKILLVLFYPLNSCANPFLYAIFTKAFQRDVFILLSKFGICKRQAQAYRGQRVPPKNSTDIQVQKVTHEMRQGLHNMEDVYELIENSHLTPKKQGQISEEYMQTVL

For the molecule `Cc1ccnc(NS(=O)(=O)c2ccc(N)cc2)n1`, the Potency result in [1], in assay [3], in assay [4], in assay [5], in [6] and in assay [7] was “inactive” in each case. For the same molecule, the Potency result in [9], in assay [12], in [14] and in [15] was “inactive” throughout. The result in [2], in assay [8], in assay [10], in assay [11] and in assay [13] was inactive.

On to `CCN(Cc1ccccc1)c1ccccc1`, for which the Potency result in [1], in assay [4], in assay [5] and in assay [14] was “inactive” in each case. Moreover, the Potency in assay [3] is 42.7 µM (active); in [9], 30.3 µM (active); in assay [12], 19.3 µM (active); in assay [15], 43.1 µM (active). The molecule was classed as inactive in [16], in assay [8], in [10] and in assay [11].

`COC(=O)Nc1ccc(Cl)c(Cl)c1`: the molecule was classed as inactive in assay [17], in assay [2], in assay [20], in assay [16], in [8] and in assay [11]. For the same molecule, the Potency entry in [18], in [5], in assay [6], in assay [7], in assay [14] and in [15] was “inactive” in each case. Besides, the Potency in assay [19] was 60.8 µM (active).

With `CC(C)(C)C(=O)Oc1ccc(S(=O)(=O)Nc2ccccc2C(=O)NCC(=O)O)cc1`, the molecule was called inactive in assay [17], in assay [2], in assay [20], in [16], in assay [8] and in assay [11]. Moreover, in [13], the result was inactive. Besides, the Potency entry in assay [18], in assay [19], in assay [6], in assay [7], in [12] and in assay [14] was “inactive” each time. For the same molecule, the Potency result in [15] was “inactive”.

Consider `CN1CCN(c2cc3c(nn2)Oc2ccccc2N3C)CC1`, for which the viability change, negative = cytotoxic was -2.12% [at 19 µM] in [17] and 2.34% [at 19 µM] in assay [20]. Further, the figures for the activity change, negative = cytotoxicity in assay [2], in assay [8] and in assay [11] were -0.71% [at 19 µM], 0.295% [at 31.6 µM] and -0.547% [at 15.8 µM], respectively. In assay [18], the activity, negative = inhibition was 125% [at 19 µM]. The Potency in assay [19] was 5.8 µM (active). Also, the values for the activation in assay [5] and in assay [16] were -2.7% [at 19 µM] and 0.831% [at 15.8 µM], respectively. Also, the activity change, negative = cytotoxic in [12] is 1.71% [at 15.8 µM]; in assay [14] it was 1.01% [at 15.8 µM]. Moreover, in assay [13], the cytotoxicity was -3.85% [at 15.8 µM].

As to `Cc1ncc([C@@H](CCCCCCc2ccc3c(n2)NCCC3)CC(=O)O)cn1`, the Potency entry in assay [1], in [6], in assay [7], in [12], in assay [14] and in assay [15] was “inactive” throughout. The molecule was called inactive in [17], in assay [20], in [16] and in assay [11].

For the molecule `O=C(c1ccccc1O)c1ccccc1O`, the result in [17], in assay [2], in [20], in assay [16], in [8] and in [11] was inactive. Besides, the molecule was classed as inactive in assay [13]. Further, the Potency entry in assay [18], in assay [19], in [5], in assay [6] and in [14] was “inactive” throughout. The Potency in [15] was 48.5 µM (active).

With `c1ccc2sc(SN3CCOCC3)nc2c1`, the outcome in assay [17], in [2], in assay [20], in assay [16], in assay [8] and in assay [10] was inactive. Moreover, the call in assay [11] and in assay [13] was inactive. For the same molecule, the Potency entry in [18], in assay [3], in [4], in [5], in assay [6] and in assay [7] was “inactive” each time. Also, the Potency entry in assay [9], in assay [12], in assay [14] and in assay [15] was “inactive” each time.

Turning to `CC(C)COC(=O)c1ccc(N)cc1`, the molecule was called inactive in assay [17], in [2], in assay [20], in assay [16], in assay [11] and in assay [13]. Moreover, the Potency result in [3], in [5], in assay [6], in assay [7], in assay [9] and in assay [12] was “inactive” each time. In addition, the Potency result in assay [14] and in assay [15] was “inactive” each time.
